This passage reports Potency results from PubChem BioAssay (NCATS).

Records with an inconclusive call do not appear. A call without a number means that no potency is given here. The source made the active and inactive calls. Calls follow the shape of the dose curve; as a rule, active = well fitted cell-killing curve with a large enough effect; inconclusive = small, poorly fitted or top-dose-only effect, or effect the other way; inactive = no such curve, though single readings can be large or run the other way.
Potency is read from the fitted curve at half-maximal effect.

The assay is described as follows: Quantitative High-Throughput drug screen in 47 multiple myeloma cell lines against the NCATS MIPE library collection: MOLP8_DSMZ cell viability assay (AID 1918977). Also: nearly all actives have a fitted effect of over 45% in size. Conditions: MOLP8 myeloma viability, CellTiter-Glo ATP luminescence, 48 h; series mostly up to 45.8 µM. In short, it runs like this:
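Cells were exposed to library compounds for 48 hours, after which ATP was measured by CellTiter-Glo. Signal was taken as median relative luminescence units.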
(In ATP-based viability assays light output follows the ATP content of the culture.)
Take `CCC(c1ccc(O)cc1)C(CC)c1ccc(O)cc1` (stereo unspecified): the Potency entry is “inactive”. To `CN1CCN(c2ncc(-c3cc(Cl)cc(Cl)c3Cl)c(N)n2)CC1` belongs “inactive”. To `C#C[C@]1(O)CC[C@H]2[C@H]3CCc4cc(OC)ccc4[C@H]3CC[C@@]21C` belongs “inactive”; to `O=C(O)CCC=CCC[C@@H]1[C@H](N2CCCCC2)[C@@H](O)C[C@@H]1OCc1ccc(-c2ccccc2)cc1`, “inactive”. For `C#CCN(C)CC1=Cc2ccccc2Oc2ccccc21`, the Potency entry was “inactive”.

Regarding `Nc1ccc(-c2ccc3ncc4ccc(=O)n(-c5cccc(C(F)(F)F)c5)c4c3c2)cn1`, the Potency is 0.0059 µM (active).

Consider `c1ccc(CNc2nc(N3CCOc4ccccc43)nc3c2CCCC3)cc1`, for which the Potency entry was “inactive”. To `CCCCn1c(=O)n(Cc2ccccc2F)c(=O)c2[nH]c(Cc3ccc(NC(C)=O)cc3)nc21` belongs “inactive”; to `C[C@@H](O)[C@H]1C(=O)N2C(C(=O)OCOC(=O)C(C)(C)C)=C(SC3CN(C4=NCCS4)C3)[C@H](C)[C@H]12`, “inactive”; to `O[C@@H](COc1cccc2ncccc12)CN1CCN(C2c3ccccc3[C@@H]3[C@H](c4ccccc42)C3(F)F)CC1` (stereo partly specified), 23.5 µM (active).

As for `Nc1ccn([C@@H]2O[C@H](CO)[C@@H](O)[C@H]2O)c(=O)n1`, the Potency entry is “inactive”. To `CC1=C(C(=O)Nc2cc3cn[nH]c3cc2F)C(c2ccc(C(F)(F)F)cc2)CC(=O)N1` (stereo unspecified) belongs “inactive”; to `CCCCCCOC(=O)N=C(N)c1ccc(NCc2nc3cc(C(=O)N(CCC(=O)OCC)c4ccccn4)ccc3n2C)cc1`, 20.9 µM (active).

Regarding `COC(=O)[C@H](c1ccccc1Cl)N1CCc2sccc2C1`, the Potency entry is “inactive”. As to `COc1ccnc(CS(=O)c2nc3ccc(OC(F)F)cc3[nH]2)c1OC` (stereo unspecified), the Potency result was “inactive”. As to `CN(C)CCOc1cc(-c2cn[nH]c2)ccc1NC(=O)C1COc2ccccc2O1` (stereo unspecified), the Potency result was “inactive”.
